Experimental findings from ChEMBL document CHEMBL4296183, “CO-ADD screening of NIH NCI Natural Product Set III” (2020) are described below.

For part of these data: Results with a measured potency or affinity are listed apart.

For orientation: Inhibition means the change of the read-out against control, counted positive when it falls.

One experiment relates to Staphylococcus aureus. The experiment in a line: Antibacterial activity against Staphylococcus aureus MRSA ATCC 43300 (CO-ADD:GP_020); MIC in CAMBH media using NBS plates, by Resazurin F(560/590). Type of experiment: functional. The conditions noted are these: Concentration 20 uM, ASSAY_TEST Inhibition of Bacterial Growth, detection method Resazurin, Fluorescence (ex560/em590), MEDIA CAMHB, plate type 384well, CORNING #3640, time 18 hr. A general note: The colour change of resazurin is a common sign of viable cells or microbes.

The test system of a further experiment is Acinetobacter baumannii. The experiment is described as follows: Antibacterial activity against Acinetobacter baumannii ATCC 19606 (CO-ADD:GN_034); MIC in CAMBH media using NBS plates, by Resazurin F(560/590). The format is functional. The following applies: Concentration 20 uM, ASSAY_TEST Inhibition of Bacterial Growth, detection method Resazurin, Fluorescence (ex560/em590), MEDIA CAMHB, plate type 384well, CORNING #3640, time 18 hr.

For the next experiment, the system named is Escherichia coli. The experiment is described as follows: Antibacterial activity against Escherichia coli ATCC 25922 (CO-ADD:GN_001); MIC in CAMBH media using NBS plates, by Resazurin F(560/590). Type of experiment: functional. The following applies: Concentration 20 uM, ASSAY_TEST Inhibition of Bacterial Growth, detection method Resazurin, Fluorescence (ex560/em590), MEDIA CAMHB, plate type 384well, CORNING #3640, time 18 hr.

A further experiment deals with Klebsiella pneumoniae. The conditions noted are these: Concentration 20 uM; ASSAY_TEST Inhibition of Bacterial Growth; detection method Absorption (OD600); MEDIA CAMHB; plate type 384well; NBS; CORNING #3640; time 18 hr.
A further experiment has as its system Candida albicans. The following applies: 20 µM.
For the next experiment, the system named is Cryptococcus neoformans. The following applies: Concentration 20 uM; ASSAY_TEST Inhibition of Fungal Growth; detection method Resazurin; Absorption (OD600-OD570); plate type 384well; NBS; CORNING #3640.

In the case of `CC(=O)C1CCCC(=O)/C=C/C(=O)O1` (stereo not given), the Inhibition is -2.82% with Staphylococcus aureus; -9.57% in the experiment with Acinetobacter baumannii; -0.06% in the experiment with Escherichia coli; -0.08% in the experiment with Klebsiella pneumoniae; 6.81% in the experiment with Candida albicans; -5.33% in the experiment on Cryptococcus neoformans.

As for `COC1/C=C\C=C(/C)C(=O)NC2=CC(=O)C(N)=C(CC(C)CC(OC)C(O)C(C)/C=C(\C)C1OC(N)=O)C2=O` (stereo not given), the Inhibition in the experiment on Staphylococcus aureus was 2.59%; in the experiment with Acinetobacter baumannii it was -32.33%; in the experiment with Escherichia coli it was -4.57%; in the experiment with Klebsiella pneumoniae it was 4.53%; with Candida albicans it was -0.48%; in the experiment on Cryptococcus neoformans, -11.91%.

Take `COc1cc(/C=C/C(=O)CC(=O)/C=C/c2ccc(O)c(OC)c2)ccc1O` [CURCUMIN]: the Inhibition is 13.57% in the experiment with Staphylococcus aureus; -16.03% with Acinetobacter baumannii; 0.88% with Escherichia coli; 14.8% with Klebsiella pneumoniae; -4.9% in the experiment on Candida albicans; -10.45% in the experiment on Cryptococcus neoformans.

For `COc1c2occc2cc2ccc(=O)oc12` [METHOXSALEN], the Inhibition with Staphylococcus aureus is 3.08%; with Acinetobacter baumannii it was -6.09%; with Escherichia coli, 2.12%; in the experiment with Klebsiella pneumoniae it was 4.76%; with Candida albicans, -3.39%; in the experiment with Cryptococcus neoformans, -9.6%.

For `CC(C)=CCc1c2c(c3occ(-c4ccc(O)c(O)c4)c(=O)c3c1O)C=CC(C)(C)O2` [POMIFERIN], the Inhibition in the experiment with Staphylococcus aureus was 6.8%; in the experiment with Acinetobacter baumannii, 23.27%; with Escherichia coli it was 0.91%; in the experiment on Klebsiella pneumoniae it was 26.31%; with Candida albicans, -6.81%; with Cryptococcus neoformans, -8.85%.

Turning to `C/C=C/c1cc2c(c(=O)o1)C(=O)[C@@H](O)[C@H](C)O2`, the Inhibition in the experiment on Staphylococcus aureus is -0.66%; in the experiment with Acinetobacter baumannii, -9.6%; with Escherichia coli it was 14.21%; with Klebsiella pneumoniae it was -6.98%; in the experiment with Candida albicans it was 1.1%; in the experiment with Cryptococcus neoformans, -12.06%.

`C=C1C(=O)OC2CC1C(O)C/C(C)=C/CC/C(C)=C/C(O)CC2C` (stereo not given): the Inhibition with Staphylococcus aureus was 8.79%; in the experiment on Acinetobacter baumannii it was -8.51%; with Escherichia coli it was 8%; with Klebsiella pneumoniae it was 4.77%; with Candida albicans, 2.83%; in the experiment with Cryptococcus neoformans it was -14.61%.

As for `CC1CC(O)C2C3(C)CCCC2(COC3=O)C12CCC1(CCOC1=O)O2` (stereo not given), the Inhibition was 0.12% with Staphylococcus aureus; -5.16% with Acinetobacter baumannii; 2.41% in the experiment on Escherichia coli; 8.95% in the experiment with Klebsiella pneumoniae; -0.89% with Candida albicans; -8.53% with Cryptococcus neoformans.

With `Cc1cc2nc3[nH]c(=O)[nH]c(=O)c3nc2cc1C` [LUMICHROME], the Inhibition in the experiment with Staphylococcus aureus is 0.69%; with Acinetobacter baumannii, -0.84%; with Escherichia coli it was 3.58%; in the experiment on Klebsiella pneumoniae it was 12.48%; in the experiment with Candida albicans, 0.84%; in the experiment on Cryptococcus neoformans, -5.45%.

Consider `COC(=O)[C@]1(C)CCC[C@]2(C)C3=CC(=O)[C@@]4(C(C)C)O[C@H]4[C@]3(O)CC[C@@H]12`, for which the Inhibition in the experiment with Staphylococcus aureus was 16.23%; in the experiment on Acinetobacter baumannii it was -9.2%; in the experiment on Escherichia coli, 10.18%; in the experiment on Klebsiella pneumoniae it was -2.04%; in the experiment with Candida albicans it was 3.2%; in the experiment on Cryptococcus neoformans it was -11.73%.

Consider `COc1c2occc2c(OC)c2c(=O)cc(C)oc12` [KHELLIN], for which the Inhibition in the experiment with Staphylococcus aureus was 20.27%; in the experiment with Acinetobacter baumannii it was -0.82%; in the experiment with Escherichia coli it was 5.11%; in the experiment on Klebsiella pneumoniae, 15.74%; with Candida albicans, -0.57%; with Cryptococcus neoformans, -6.58%.

Consider `C=C1C(=O)OC2CC(C)C3(O)CCC(=O)C3(C)CC12` (stereo not given), for which the Inhibition in the experiment on Staphylococcus aureus is 18.37%; in the experiment on Acinetobacter baumannii it was -10.29%; in the experiment on Escherichia coli, 9.08%; in the experiment with Klebsiella pneumoniae, 2.56%; in the experiment on Candida albicans, 2.8%; with Cryptococcus neoformans it was -16.95%.

For the molecule `CC(C)c1ccc2c(c1)CC[C@H]1[C@](C)(C(=O)O)CCC[C@]21C` [DEHYDROABIETIC ACID], the Inhibition with Staphylococcus aureus was 11.51%; in the experiment with Acinetobacter baumannii, -10.79%; in the experiment with Escherichia coli, 7.61%; in the experiment on Klebsiella pneumoniae, -3.77%; in the experiment on Candida albicans it was 14%; in the experiment on Cryptococcus neoformans it was -14.06%.

Regarding `CC(C)CC1NC(=O)C(C(C)C)NC(=O)CC(C)COC(=O)C(CC(C)C)N(C)C(=O)C(C(C)C)NC(=O)C(C(C)C)OC1=O` (stereo not given), the Inhibition is -2.11% in the experiment on Staphylococcus aureus; 3.02% in the experiment with Acinetobacter baumannii; 6.85% in the experiment with Escherichia coli; 6.52% in the experiment on Klebsiella pneumoniae; -1.26% in the experiment on Candida albicans; -9.65% with Cryptococcus neoformans.

On to `COc1cc2c3c(c4ccc(OC)c(OC)c4c2cc1OC)CN1CCC[C@@H]1C3` [TYLOCREBRINE], for which the Inhibition in the experiment with Staphylococcus aureus is 23.41%; in the experiment with Acinetobacter baumannii, -4.59%; with Escherichia coli, 1.54%; with Klebsiella pneumoniae, 13.12%; with Candida albicans it was -1.43%; in the experiment on Cryptococcus neoformans, -6.05%.

`CC1=C2[C@H]3OC(=O)[C@@H](C)[C@@H]3CC[C@@]2(C)C=C/C1=N\O`: the Inhibition was 19.54% in the experiment on Staphylococcus aureus; -5.16% with Acinetobacter baumannii; 3.05% in the experiment with Escherichia coli; 6.63% in the experiment on Klebsiella pneumoniae; -0.24% in the experiment with Candida albicans; -9.56% in the experiment on Cryptococcus neoformans.

As for `C=C1C(=O)OC2CC3(C)CCCC(C)C3=CC12` (stereo not given), the Inhibition in the experiment with Staphylococcus aureus is 9.16%; in the experiment on Acinetobacter baumannii, -5.59%; with Escherichia coli, -1.07%; in the experiment with Klebsiella pneumoniae, 10.15%; in the experiment with Candida albicans, 0.7%; in the experiment with Cryptococcus neoformans, -3.97%.

Take `CC(=O)O.COc1ccc2c(=O)oc3c(OC)cc(CCN(C)C)c4c(=O)oc1c2c34`: the Inhibition in the experiment with Staphylococcus aureus is 18.21%; with Acinetobacter baumannii, -7.25%; with Escherichia coli, 6.5%; with Klebsiella pneumoniae, 15.37%; in the experiment on Candida albicans, -2.47%; in the experiment on Cryptococcus neoformans, -6.47%.

As to `CCCCCC[C@H]([C@H](C)O)n1cnc2c(N)ncnc21.Cl`, the Inhibition is 18.32% in the experiment with Staphylococcus aureus; -17.98% in the experiment with Acinetobacter baumannii; 7.31% with Escherichia coli; -3.55% in the experiment on Klebsiella pneumoniae; -0.37% with Candida albicans; -9.44% in the experiment on Cryptococcus neoformans.

Consider `CCCCCCCCCCCCCCCCCCOCC(O)CO` (stereo not given) [BATILOL], for which the Inhibition in the experiment on Staphylococcus aureus is 16.14%; with Acinetobacter baumannii it was -8.86%; in the experiment on Escherichia coli it was 0.06%; in the experiment on Klebsiella pneumoniae, 2.79%; in the experiment on Candida albicans, -1.81%; in the experiment with Cryptococcus neoformans, 0.87%.

On to `O=C(O)CCCCCCC[C@@H](O)[C@@H](O)CCCCCCO`, for which the Inhibition is 20.06% in the experiment with Staphylococcus aureus; -9.87% in the experiment on Acinetobacter baumannii; 9.65% in the experiment on Escherichia coli; 0.28% with Klebsiella pneumoniae; 1.24% with Candida albicans; -6.7% with Cryptococcus neoformans.

As to `COc1c(O)cc2oc3cc(O)c(CC=C(C)C)c(O)c3c(=O)c2c1CC=C(C)C` [MANGOSTIN], the Inhibition in the experiment with Staphylococcus aureus is -10.76%; with Acinetobacter baumannii, -19.44%; with Escherichia coli, -3.06%; with Klebsiella pneumoniae it was -4.57%; in the experiment with Candida albicans, -6.96%; in the experiment on Cryptococcus neoformans it was -8.44%.

Turning to `CCCCCCCCCCCCCCCC(=O)O[C@@H]1[C@@H](C)[C@@]2(O)[C@@H](C=C(CO)C[C@]3(O)C(=O)C(C)=C[C@@H]23)[C@H]2[C@]1(OC(C)=O)[C@]2(C)CO`, the Inhibition with Staphylococcus aureus was 18.67%; in the experiment on Acinetobacter baumannii it was -9.19%; in the experiment on Escherichia coli, 2.92%; with Klebsiella pneumoniae, 11.05%; in the experiment on Candida albicans, -4.72%; in the experiment on Cryptococcus neoformans it was -11.83%.

For the molecule `O=C1c2cc(O)c(O)cc2O[C@H](c2ccc(O)c(O)c2)[C@H]1O`, the Inhibition is 16.46% in the experiment with Staphylococcus aureus; -11.64% in the experiment on Acinetobacter baumannii; 7.15% in the experiment on Escherichia coli; 6.5% with Klebsiella pneumoniae; -0.56% in the experiment with Candida albicans; -13.12% in the experiment with Cryptococcus neoformans.

Turning to `COc1c2c(cc3c1[C@@H]1Oc4c(ccc(O)c4CC=C(C)C)[C@@H]1CO3)OC(C)(C)C=C2`, the Inhibition was -1.33% in the experiment with Staphylococcus aureus; -12.04% in the experiment on Acinetobacter baumannii; 1.21% in the experiment on Escherichia coli; -0.46% in the experiment with Klebsiella pneumoniae; 5.57% in the experiment with Candida albicans; -11.6% in the experiment with Cryptococcus neoformans.
